Data reported in PubChem BioAssay (NCATS).
Records with an inconclusive call do not appear. Activity calls are given as the source filed them. Unless noted, calls follow the shape of the dose curve; as a rule, active = well fitted curve in the direction sought with a large enough effect; inconclusive = small, poorly fitted or top-dose-only effect, or another doubt; inactive = no such curve, though single readings can be large; an effect the other way counts as inactive or inconclusive.

Experiments:
[1] = Cytotoxicity counterscreen for NFkB agonists and antagonists (AID 624476);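 also: cells exposed to compound for 48 hours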; also: potency is read from the fitted curve at half-maximal effect
[2] = qHTS Assay for Identification of Small Molecule Agonists for NFkB Signaling Pathway. (AID 624478);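 also: compounds tested together with TNF alpha at its EC50 of 10 pM; 0% is about no effect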
In short: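 Assay medium contained 0.5% FBS and 10 mM HEPES pH 7.3. Compounds were added together with TNF alpha (10 pM final), incubated 5 h at 37 C, and the beta-lactamase signal was measured fluorometrically.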

[3] = qHTS Assay for Identification of Small Molecule Antagonists for NFkB Signaling Pathway. (AID 624479; calls by dose curve;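 also: pathway stimulated with TNF alpha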; also: potency is read from the fitted curve at half-maximal effect)
[4] = Cell Proliferation Assay against the TMD8 Cell Line (AID 651645); conditions: TMD8 DLBCL cell line proliferation/viability; at 46.1 µM (top of the series);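 also: cells exposed to compound for 48 h before reading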
In short: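 Luminescent ATP read-out (CellTiter-Glo, 15 min RT) after 48 h compound exposure of log-growing TMD8 cells at 37C; percent activity scaled between DMSO as 100% and 9.2 uM bortezomib final as 0%.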

[5] = Cell Proliferation Assay against the HBL1 Cell Line (AID 651646); conditions: HBL1 DLBCL cells; at 46.1 µM (top of the series);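 also: cells exposed to compound for 48 h before reading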
In short: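 CellTiter-Glo luminescence after 48 h compound exposure at 37C gives percent activity, with DMSO as 100% and 9.2 uM bortezomib final as 0%. Cells: 500 log-phase HBL1 per well, RPMI plus 5% FBS.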

[6] = target: Voltage-gated inwardly rectifying potassium channel KCNH2 (Homo sapiens) (UniProt Q12809); test: qHTS Assay for Small Molecule Inhibitors of the Human hERG Channel Activity (AID 588834);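 also: top concentration of the series differs between compounds; % is scaled to controls: 0 for no effect and ±100 for the full control effect; lower thallium flux fluorescence means stronger hERG block; nearly all actives have a fitted effect of over 50% in size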
Voltage-gated inwardly rectifying potassium channel KCNH2 (Homo sapiens), sequence (Q12809 whole entry, looked up): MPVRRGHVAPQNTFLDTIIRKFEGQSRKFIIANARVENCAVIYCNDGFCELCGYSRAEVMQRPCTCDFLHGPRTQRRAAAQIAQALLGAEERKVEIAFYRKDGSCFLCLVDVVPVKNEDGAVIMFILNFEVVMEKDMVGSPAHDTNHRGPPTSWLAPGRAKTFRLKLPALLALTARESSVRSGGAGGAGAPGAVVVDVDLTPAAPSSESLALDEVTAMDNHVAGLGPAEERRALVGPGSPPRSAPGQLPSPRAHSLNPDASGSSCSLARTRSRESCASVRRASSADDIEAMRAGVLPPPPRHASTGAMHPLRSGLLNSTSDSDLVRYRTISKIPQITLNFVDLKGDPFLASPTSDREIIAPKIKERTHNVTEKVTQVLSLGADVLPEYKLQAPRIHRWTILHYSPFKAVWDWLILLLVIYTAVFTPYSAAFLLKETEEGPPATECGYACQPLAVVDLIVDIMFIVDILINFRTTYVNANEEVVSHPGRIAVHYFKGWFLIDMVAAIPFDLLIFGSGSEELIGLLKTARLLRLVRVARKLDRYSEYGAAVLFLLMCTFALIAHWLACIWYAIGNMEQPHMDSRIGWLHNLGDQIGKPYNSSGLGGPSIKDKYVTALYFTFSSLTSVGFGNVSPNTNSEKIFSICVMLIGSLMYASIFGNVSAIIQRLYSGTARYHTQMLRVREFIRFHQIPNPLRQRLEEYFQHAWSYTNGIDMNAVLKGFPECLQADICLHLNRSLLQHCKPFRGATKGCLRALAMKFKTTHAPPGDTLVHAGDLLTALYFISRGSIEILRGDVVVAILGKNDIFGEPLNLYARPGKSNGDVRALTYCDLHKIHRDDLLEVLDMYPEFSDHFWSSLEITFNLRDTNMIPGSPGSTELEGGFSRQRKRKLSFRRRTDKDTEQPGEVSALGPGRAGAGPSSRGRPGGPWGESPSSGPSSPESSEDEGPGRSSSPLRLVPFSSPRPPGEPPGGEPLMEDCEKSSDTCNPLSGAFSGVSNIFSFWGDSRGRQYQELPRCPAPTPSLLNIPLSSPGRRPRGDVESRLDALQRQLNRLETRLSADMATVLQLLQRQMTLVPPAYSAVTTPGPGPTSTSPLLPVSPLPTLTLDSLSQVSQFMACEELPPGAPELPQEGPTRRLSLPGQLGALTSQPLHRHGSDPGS
In short: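 Thallium-flux (FluxOR) read-out on FDSS: fluorescence read 10 s before and 2 min after stimulation buffer. hERG-BacMam-transduced U2OS cells, compound exposure about 10 min. AC50 by standard Hill equation.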

[7] = target: Glutaminase kidney isoform, mitochondrial (Homo sapiens) (UniProt O94925); test: qHTS for Inhibitors of Glutaminase (GLS): LOPAC Validation (AID 624146);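 also: glutamate product detected by oxidase and peroxidase coupled Amplex red fluorescence gain; % is scaled to controls: 0 for no effect and ±100 for the full control effect; nearly all actives have a fitted effect of over 60% in size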
Glutaminase kidney isoform, mitochondrial (Homo sapiens), sequence (O94925 whole entry, looked up, canonical isoform): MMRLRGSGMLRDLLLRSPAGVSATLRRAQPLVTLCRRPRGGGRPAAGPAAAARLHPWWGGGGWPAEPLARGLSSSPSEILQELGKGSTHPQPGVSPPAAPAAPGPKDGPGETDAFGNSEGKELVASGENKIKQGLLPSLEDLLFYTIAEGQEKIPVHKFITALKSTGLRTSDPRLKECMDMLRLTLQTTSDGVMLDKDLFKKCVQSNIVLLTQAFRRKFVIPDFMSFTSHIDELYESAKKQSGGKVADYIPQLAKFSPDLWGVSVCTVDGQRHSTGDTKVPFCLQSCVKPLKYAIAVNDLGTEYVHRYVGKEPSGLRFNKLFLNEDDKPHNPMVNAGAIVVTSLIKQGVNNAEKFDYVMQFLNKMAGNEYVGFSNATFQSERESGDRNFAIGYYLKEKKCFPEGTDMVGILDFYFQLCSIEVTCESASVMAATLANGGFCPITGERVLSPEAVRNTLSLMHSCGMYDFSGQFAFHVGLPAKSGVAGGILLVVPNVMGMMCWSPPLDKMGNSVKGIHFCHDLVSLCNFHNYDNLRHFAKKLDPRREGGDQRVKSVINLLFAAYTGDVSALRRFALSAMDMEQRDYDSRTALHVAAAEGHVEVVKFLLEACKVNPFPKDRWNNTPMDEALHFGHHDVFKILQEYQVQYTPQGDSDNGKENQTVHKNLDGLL
In short: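 hKGA in 45 mM KH2PO4 pH 8.2, 0.02% Tween-20 with pin-transferred compounds; 1 mM L-glutamine (stock) plus glutamate oxidase/HRP/Amplex Red coupling added. Fluorescence read initially and after 30 min at RT.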

[8] = qHTS of Trypanosoma Brucei Inhibitors: LOPAC Validation (AID 624147); also: 0% is about no effect
In short: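 Activity of T. brucei pyruvate kinase was followed by Kinase-Glo Plus luminescence after the enzyme reacted 45 min at room temperature with 130 uM ADP (final) and substrate. Test compounds were added before ADP at multiple concentrations.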

[9] = target: Glucagon-like peptide 1 receptor (Homo sapiens) (UniProt P43220); test: qHTS of GLP-1 Receptor Agonists: LOPAC Validation (AID 624148);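 also: luminescence from a luciferase reporter switched on by cAMP; 0% is about no effect; higher luminescence signal means agonism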
Glucagon-like peptide 1 receptor (Homo sapiens), sequence (P43220 whole entry, looked up): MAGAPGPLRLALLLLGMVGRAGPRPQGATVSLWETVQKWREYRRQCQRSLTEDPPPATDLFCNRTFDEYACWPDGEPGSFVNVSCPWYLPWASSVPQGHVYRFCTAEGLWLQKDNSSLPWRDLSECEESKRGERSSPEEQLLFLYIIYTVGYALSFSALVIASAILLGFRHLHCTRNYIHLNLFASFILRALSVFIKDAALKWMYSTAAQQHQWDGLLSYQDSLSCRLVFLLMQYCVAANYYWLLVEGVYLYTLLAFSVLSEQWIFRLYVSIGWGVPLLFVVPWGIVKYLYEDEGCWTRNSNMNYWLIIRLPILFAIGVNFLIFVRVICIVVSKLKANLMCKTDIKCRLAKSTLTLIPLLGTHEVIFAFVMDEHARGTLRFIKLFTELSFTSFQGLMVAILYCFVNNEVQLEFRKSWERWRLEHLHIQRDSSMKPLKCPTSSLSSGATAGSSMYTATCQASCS
In short: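 Agonism scored as increased luciferase luminescence driven by cAMP in HEK293 clones carrying GLP-1R. Cells settled 12 hours, received compound for 4-6 hr at 37 deg C, 5% CO2, and were read after 12 min detection reagent at RT.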

[10] = qHTS of Nrf2 Activators: LOPAC Validation (AID 624149); also: 0% is about no effect
In short: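 Following overnight seeding in 5% FBS OPTI-MEM, AREc32_Fluc cells receive compounds for a 24 hr incubation at 37 deg C with 5% CO2. Steady-Glo is added, and after 30 min at RT luminescence is recorded.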

[11] = HTS Assay for Allosteric Antagonists of the Human D2 Dopamine Receptor: Hit Validation in HTRF (AID 624455);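 also: stable D1 dopamine receptor cell line scored for blocking the D1 response; % is scaled to controls: 0 for no effect and ±100 for the full control effect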
In short: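 Validation of hits used D1 receptor stably expressed in cells with HTRF detection of response inhibition; origin screen measured calcium flux following EC80 dopamine in a force-coupled, inducible Hek293 Trex D2 cell line.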

[12] = Cell Proliferation Assay against the TMD8 Cell Line (Caspase readout at 16 hrs) (AID 651712); also: potency is read from the fitted curve at half-maximal effect
In short: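 Caspase-Glo luminescence measured apoptosis after a 16 h, 37 C compound exposure of TMD8 cells (500 cells/well, 5% FBS RPMI). DMSO set 0% and bortezomib at 9.2 uM final set 100% activity.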

[13] = target: Luciferin 4-monooxygenase (Photinus pyralis) (UniProt P08659); test: Biochemical firefly luciferase enzyme assay for NPC (AID 624030); also: nearly all actives have a fitted effect of over 70% in size; also: potency is read from the fitted curve at half-maximal effect
Luciferin 4-monooxygenase (Photinus pyralis), sequence (P08659 whole entry, looked up): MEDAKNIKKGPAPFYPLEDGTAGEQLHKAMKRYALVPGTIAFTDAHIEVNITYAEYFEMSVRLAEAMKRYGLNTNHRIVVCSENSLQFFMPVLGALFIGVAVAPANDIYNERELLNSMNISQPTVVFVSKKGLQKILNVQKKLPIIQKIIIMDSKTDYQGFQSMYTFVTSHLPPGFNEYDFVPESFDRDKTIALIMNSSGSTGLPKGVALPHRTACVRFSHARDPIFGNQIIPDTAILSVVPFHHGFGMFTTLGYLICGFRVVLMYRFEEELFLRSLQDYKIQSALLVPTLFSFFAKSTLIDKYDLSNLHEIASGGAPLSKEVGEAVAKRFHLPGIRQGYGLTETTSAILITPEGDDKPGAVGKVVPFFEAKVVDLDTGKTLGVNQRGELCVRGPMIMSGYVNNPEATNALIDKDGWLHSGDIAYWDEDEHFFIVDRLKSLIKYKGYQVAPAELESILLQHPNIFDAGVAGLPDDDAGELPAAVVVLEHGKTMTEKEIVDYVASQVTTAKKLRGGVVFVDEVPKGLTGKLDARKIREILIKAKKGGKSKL
In short: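 Direct inhibition of firefly luciferase enzyme (10 nM final, 50 mM Tris Acetate) assessed by luminescence within 5 minutes. Percent activity scaled between DMSO and PTC124 positive control, with concentration-effect curves classified by fit quality and response.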

[14] = S16 Schwann cell viability assay (CellTiter-Glo assay) (AID 624031);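 also: native untransfected S16 rat Schwann cells; plate controls were DMSO-treated cells for no effect and cell-free wells for full effect; nearly all actives have a fitted effect of over 70% in size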
In short: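 Counter-screen for cytotoxicity: parental S16 rat Schwann cells lacking the PMP22 reporters, treated 24 h with compound, viability from cellular ATP by CellTiter-Glo luminescence, normalized to DMSO (0%) and no-cell wells.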

[15] = S16 Schwann cell PMP22 intronic element firefly luciferase assay (AID 624032);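 also: plate controls were DMSO for no effect and PTC124 positive control mean for full effect; nearly all actives have a fitted effect of over 30% in size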
In short: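 Luciferase reporter of PMP22 intronic-element expression in stably transfected S16 rat Schwann cells, read by ONE-Glo luminescence after 24 h compound exposure at 37 C. Activity scaled between DMSO (0%) and positive-control PTC124; concentration-effect curves quality-classified.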

[16] = S16 Schwann cell PMP22 intronic element beta-lactamase assay (AID 624044; calls by dose curve;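 also: 0% = DMSO and -100% = potassium clavulanate positive control; nearly all actives have a fitted effect of over 15% in size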)
In short: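 Beta-lactamase reporter under a PMP22 intronic regulatory element in stable S16 rat Schwann cells; 24 h compound exposure. 460 nm blue signal normalized between DMSO (0%) and potassium clavulanate, with 535 nm FRET tracking viability; curves classed by r2 and response.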

[17] = Cell Proliferation Assay against the TMD8 Cell Line (Caspase readout at 8 hrs) (AID 651713); also: potency is read from the fitted curve at half-maximal effect
In short: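 Luminescent caspase 3/7 assay; TMD8 cells, 8 h treatment at 37C, 5% CO2. Normalisation: DMSO 0%, 9.2 uM bortezomib 100%.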

Which results are given for CC(C)C[C@H](NC(=O)CNC(=O)c1cc(Cl)ccc1Cl)B(O)O?
Potency [1]: 74.3 nM (active); outcome [2]: inactive; Potency [3]: 8.4 nM (active); viability (% of control) [4]: 4.52%; viability, percent of control [5]: 5.36%

With O=c1c2ccccc2nc2n1CCc1c-2[nH]c2ccccc12 as the compound, how does the Potency [6] read?
The Potency was “inactive”.

And the outcome [7]?
Its outcome is “inactive”.

And the outcome [8]?
Its outcome is “inactive”.

What about the outcome [9] of the same compound?
The outcome was “inactive”.

And the outcome [10]?
Its outcome is “inactive”.

And the outcome [11]?
The outcome was “inactive”.

What does the source list for O=C(O)c1ccc2cc(-c3ccc(O)c(C45CC6CC(CC(C6)C4)C5)c3)ccc2c1?
Potency [1]: 118 nM (active); outcome [2]: inactive; Potency [3]: 14900 nM (active); viability (% of control) [4]: 2.27%; viability, percent of control [5]: 1.91%

With COc1ccc(C=Cc2cc(OC)c(OC)c(OC)c2)cc1O as the compound, how does the Potency [1] read?
The Potency was “inactive”.

What about the outcome [2] of the same compound?
The outcome was “inactive”.

And the Potency [3]?
Its Potency is “inactive”.

What about the viability (% of control) [4] of the same compound?
Its viability (% of control) is 0.872%.

What about the viability, percent of control [5] of the same compound?
The viability, percent of control was 20.5%.

What about the Potency [12] of the same compound?
The Potency was 1.5 nM (active).

Which results are given for C#Cc1cccc(Nc2ncnc3cc(OC)c(OCCCCCCC(=O)NO)cc23)c1?
Potency [1]: 2640 nM (active); outcome [2]: inactive; Potency [3]: 16800 nM (active); viability (% of control) [4]: -0.46%; viability, percent of control [5]: 1.91%; Potency [12]: 148 nM (active)

Which results are given for COC(=O)C[C@](O)(CCCC(C)(C)O)C(=O)O[C@@H]1C(OC)=C[C@]23CCCN2CCc2cc4c(cc2[C@H]13)OCO4?
Potency [6]: inactive; Potency [13]: inactive; outcome [14]: inactive

Which Potency [6] does the source give for CC=CC1=C(C(=O)O)N2C(=O)[C@H](NC(=O)[C@H](N)c3ccc(O)cc3)[C@@H]2SC1 here?
The Potency was “inactive”.

And the Potency [13]?
The Potency was “inactive”.

And the outcome [14]?
The outcome was “inactive”.

What about the Potency [15] of the same compound?
The Potency was “inactive”.

With COc1cc(C(=O)NS(=O)(=O)c2ccccc2C)ccc1Cc1cn(C)c2ccc(NC(=O)OC3CCCC3)cc12 as the compound, how does the Potency [13] read?
Its Potency is 16100 nM (active).

And the outcome [14]?
The outcome was “inactive”.

And the Potency [15]?
The Potency was “inactive”.

And the Potency [16]?
Its Potency is “inactive”.

For CC(C)(C)c1cnc(CSc2cnc(NC(=O)C3CCNCC3)s2)o1, which Potency [1] is on record?
The Potency was 166 nM (active).

What about the outcome [2] of the same compound?
The outcome was “inactive”.

What about the Potency [3] of the same compound?
Its Potency is 47.3 nM (active).

And the viability (% of control) [4]?
Its viability (% of control) is 3.42%.

And the viability, percent of control [5]?
The viability, percent of control was 36.4%.

And the Potency [17]?
Its Potency is 93.5 nM (active).

With COc1ccc2c(c1)CC[C@@H](CN(C)CC(=O)O)[C@H]2c1ccccc1 as the compound, how does the Potency [1] read?
The Potency was “inactive”.

And the outcome [2]?
The outcome was “inactive”.

And the Potency [3]?
Its Potency is “inactive”.

And the viability (% of control) [4]?
Its viability (% of control) is 118%.

And the viability, percent of control [5]?
Its viability, percent of control is 98.5%.

What about the Potency [12] of the same compound?
The Potency was “inactive”.

And the Potency [17]?
The Potency was “inactive”.

Which results are given for COc1cc2ncnc(Nc3ccc(F)c(Cl)c3)c2cc1NC(=O)C=CCN1CCCCC1?
Potency [1]: 20900 nM (active); outcome [2]: inactive; Potency [3]: 16800 nM (active); viability (% of control) [4]: -0.755%; viability, percent of control [5]: 0.0432%; Potency [17]: 23500 nM (active)

With CCN1CCN(CC(=O)Nc2ccc(-c3cccc4c(=O)cc(N5CCOCC5)oc34)c3sc4ccccc4c23)CC1 as the compound, how does the Potency [1] read?
Its Potency is 5900 nM (active).

What about the outcome [2] of the same compound?
The outcome was “inactive”.

And the Potency [3]?
Its Potency is 13300 nM (active).

And the viability (% of control) [4]?
Its viability (% of control) is 0.621%.

What about the viability, percent of control [5] of the same compound?
The viability, percent of control was 0.638%.

What about the Potency [12] of the same compound?
The Potency was 469 nM (active).

What about the Potency [17] of the same compound?
Its Potency is 20900 nM (active).
